{
  "source": "PubChem BioAssay (NCATS)",
  "note": "Where “and” joins values, the source holds several entries; their conditions need not be identical. Equal values may be shown once. Inconclusive results are not listed. A call without a number means that no potency is given here. Calls of active or inactive are those of the source.",
  "data": [
    {"test_system": "not listed separately", "test": "qHTS assay for small molecule antagonists of peroxisome proliferator-activated receptor delta signaling (AID 588535; active = well fitted inhibition curve with a large enough effect in the signal ratio, with a control signal flat, not every such curve was filed as active; the % refers to the signal ratio; note: potency is the fitted concentration of half-maximal effect;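 for max response: cells co-treated with a PPAR-delta agonist as stimulator during compound exposure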)", "settings": "HEK293T PPARd-UAS-bla, beta-lactamase FRET ratio, 18 h; 460 nm channel", "summary_of_the_method": "(§1)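 Titrations were run on PPAR-delta-UAS-bla HEK293T cells in charcoal/dextran-stripped serum, incubated 18 h at 37 C. CCF4 fluorescence (460/530 nm) after 2 h RT; Hill equation yields IC50 and maximal response.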", "values": [
      {"molecule": "ClCCCl", "max response": "-25.6% and 21.1%"},
      {"molecule": "C=Cc1ccccc1Cl", "max response": "-3.33%"},
      {"molecule": "c1ccc2c(c1)c1cccc3ccc4cccc2c4c31", "max response": "25.2% and 42.4%"},
      {"molecule": "Cc1cccc([N+](=O)[O-])c1C", "max response": "-14.5% and -6.43%"},
      {"molecule": "CCCCCCCCO", "max response": "-13.8% and 47.8%"},
      {"molecule": "CC(C)=CCCC(C)CCO", "note": "(stereo not drawn)", "max response": "6.53% and 29.8%"},
      {"molecule": "O=[N+]([O-])c1cccc(Cl)c1Cl", "max response": "-5.68% and -3.79%"},
      {"molecule": "CCO[Si](CCCN)(OCC)OCC", "max response": "6.45% and -7.95%"},
      {"molecule": "Clc1cc(Cl)c(Cl)cc1Cl", "max response": "10.3% and -6.5%"},
      {"molecule": "CCO", "max response": "-20.9%"},
      {"molecule": "C=CC(=O)OCCOCCOCCOCCOC(=O)C=C", "max response": "-103%"},
      {"molecule": "CCCCC(CC)CN", "note": "(stereo not drawn)", "max response": "-11.9% and 2.89%"},
      {"molecule": "O=NO", "max response": "3.13% and -3.55%"},
      {"molecule": "c1ccc2c(c1)[nH]c1ccccc12", "max response": "-0.442% and 48.8%"},
      {"molecule": "OCCNCCO", "max response": "0.125% and 53.2%"},
      {"molecule": "Nc1ccc(Cl)cc1Cl", "max response": "65.7% and 18%"},
      {"molecule": "CCC(C)c1ccccc1O", "note": "(stereo not drawn)", "max response": "-8.1% and -17.6%"},
      {"molecule": "CC1=CC(C)(C)Nc2ccccc21", "max response": "34.8% and 1.74%"},
      {"molecule": "Cc1ccc(N)c([N+](=O)[O-])c1", "max response": "-16.3% and -11.9%"},
      {"molecule": "CCCCOCCO", "max response": "1.73% and 13.5% and -16.7%"},
      {"molecule": "CC(=O)OC/C=C(\\C)CCC=C(C)C", "max response": "-10.2% and 0.451%"}
    ]},
    {"target": "Peroxisome proliferator-activated receptor delta (Homo sapiens) (UniProt Q03181)", "sequence (Q03181 whole entry, looked up)": "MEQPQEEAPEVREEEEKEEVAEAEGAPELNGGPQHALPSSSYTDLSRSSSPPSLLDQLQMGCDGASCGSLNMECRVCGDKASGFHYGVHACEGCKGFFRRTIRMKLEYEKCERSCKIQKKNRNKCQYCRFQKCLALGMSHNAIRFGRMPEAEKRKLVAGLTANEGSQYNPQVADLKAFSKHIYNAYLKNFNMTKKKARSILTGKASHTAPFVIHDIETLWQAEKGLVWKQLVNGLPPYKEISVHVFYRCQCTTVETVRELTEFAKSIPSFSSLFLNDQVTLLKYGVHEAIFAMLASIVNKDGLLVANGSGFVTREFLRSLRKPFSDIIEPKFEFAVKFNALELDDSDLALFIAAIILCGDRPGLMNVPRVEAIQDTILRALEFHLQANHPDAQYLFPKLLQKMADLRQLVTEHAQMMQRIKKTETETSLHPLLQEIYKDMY", "test": "qHTS assay for small molecule antagonists of peroxisome proliferator-activated receptor delta signaling (AID 588535); note: potency is the fitted concentration of half-maximal effect;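 for max response: cells co-treated with a PPAR-delta agonist as stimulator during compound exposure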", "settings": "HEK293T PPARd-UAS-bla, beta-lactamase FRET ratio, 18 h; series mostly up to 76.7 µM", "summary_of_the_method": "as §1", "values": [
      {"molecule": "ClCCCl", "Potency": "inactive"},
      {"molecule": "C=Cc1ccccc1Cl", "Potency": "inactive"},
      {"molecule": "c1ccc2c(c1)c1cccc3ccc4cccc2c4c31", "Potency": "inactive"},
      {"molecule": "Cc1cccc([N+](=O)[O-])c1C", "Potency": "inactive"},
      {"molecule": "CCCCCCCCO", "Potency": "inactive"},
      {"molecule": "CC(C)=CCCC(C)CCO", "note": "(stereo not drawn)", "Potency": "inactive"},
      {"molecule": "O=[N+]([O-])c1cccc(Cl)c1Cl", "Potency": "inactive"},
      {"molecule": "CCO[Si](CCCN)(OCC)OCC", "Potency": "inactive"},
      {"molecule": "Clc1cc(Cl)c(Cl)cc1Cl", "Potency": "inactive"},
      {"molecule": "CCO", "Potency": "inactive"},
      {"molecule": "C=CC(=O)OCCOCCOCCOCCOC(=O)C=C", "Potency": "28.2 µM (active)"},
      {"molecule": "CCCCC(CC)CN", "note": "(stereo not drawn)", "Potency": "inactive"},
      {"molecule": "O=NO", "Potency": "inactive"},
      {"molecule": "c1ccc2c(c1)[nH]c1ccccc12", "Potency": "inactive"},
      {"molecule": "OCCNCCO", "Potency": "inactive"},
      {"molecule": "Nc1ccc(Cl)cc1Cl", "Potency": "inactive"},
      {"molecule": "CCC(C)c1ccccc1O", "note": "(stereo not drawn)", "Potency": "inactive"},
      {"molecule": "CC1=CC(C)(C)Nc2ccccc21", "Potency": "inactive"},
      {"molecule": "Cc1ccc(N)c([N+](=O)[O-])c1", "Potency": "inactive"},
      {"molecule": "CCCCOCCO", "Potency": "inactive"},
      {"molecule": "CC(=O)OC/C=C(\\C)CCC=C(C)C", "Potency": "inactive"}
    ]},
    {"target": "Peroxisome proliferator-activated receptor gamma (Homo sapiens) (UniProt P37231)", "sequence (P37231 whole entry, looked up)": "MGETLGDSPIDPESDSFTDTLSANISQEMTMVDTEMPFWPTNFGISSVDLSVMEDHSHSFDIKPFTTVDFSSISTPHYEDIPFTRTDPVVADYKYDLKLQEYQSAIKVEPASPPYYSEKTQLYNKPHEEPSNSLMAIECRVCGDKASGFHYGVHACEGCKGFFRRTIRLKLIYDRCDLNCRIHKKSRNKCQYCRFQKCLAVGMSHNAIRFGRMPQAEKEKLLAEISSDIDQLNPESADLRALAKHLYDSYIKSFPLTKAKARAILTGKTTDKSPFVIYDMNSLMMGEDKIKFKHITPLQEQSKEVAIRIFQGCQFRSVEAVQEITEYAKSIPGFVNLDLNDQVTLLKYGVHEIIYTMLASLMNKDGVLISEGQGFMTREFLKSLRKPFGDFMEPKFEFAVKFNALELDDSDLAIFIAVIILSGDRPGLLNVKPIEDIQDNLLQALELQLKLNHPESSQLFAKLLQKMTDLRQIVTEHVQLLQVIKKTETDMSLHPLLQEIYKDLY", "test": "qHTS assay for small molecule agonists of peroxisome proliferator-activated receptor gamma signaling (AID 588536; active = well fitted curve in the direction sought with a large enough effect in the signal ratio, with a control signal flat, not every such curve was filed as active; the % refers to the signal ratio)", "settings": "HEK293 PPARg-UAS-bla, beta-lactamase ratio, 16 h, percent of rosiglitazone response, DMSO as zero; series mostly up to 76.7 µM", "summary_of_the_method": "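Cells were plated and held 6–6.5 h at 37 C, then compounds were added as a titration series. After a further 16 h, CCF4 dye was loaded for 2 h at room temperature and emission at 460/530 nm recorded.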", "values": [
      {"molecule": "C=Cc1ccccc1Cl", "outcome": "inactive"},
      {"molecule": "CCCCCCCCO", "outcome": "inactive"},
      {"molecule": "O=[N+]([O-])c1cccc(Cl)c1Cl", "outcome": "inactive"},
      {"molecule": "CCO[Si](CCCN)(OCC)OCC", "outcome": "inactive"},
      {"molecule": "CCCCC(CC)CN", "note": "(stereo not drawn)", "outcome": "inactive"},
      {"molecule": "Nc1ccc(Cl)cc1Cl", "outcome": "inactive"},
      {"molecule": "CCC(C)c1ccccc1O", "note": "(stereo not drawn)", "outcome": "inactive"},
      {"molecule": "CC1=CC(C)(C)Nc2ccccc21", "outcome": "inactive"},
      {"molecule": "Cc1ccc(N)c([N+](=O)[O-])c1", "outcome": "inactive"},
      {"molecule": "CCCCOCCO", "outcome": "inactive"},
      {"molecule": "CC(=O)OC/C=C(\\C)CCC=C(C)C", "outcome": "inactive"}
    ]}
  ]
}
